Laboratory results taken from PubChem BioAssay AID2567 (National Center for Advancing Translational Sciences (NCATS), 2010).
Several values for one entry are separate records, joined by “and”; a condition that tells them apart may be missing. Equal values may be shown once. Records with an inconclusive call do not appear. Activity calls are given as the source filed them. Calls follow the shape of the dose curve; as a rule, active = well fitted antagonist curve with a large enough effect in the main read-out, with a control signal flat; inconclusive = small, poorly fitted or top-dose-only effect; inactive = no such curve, though single readings can be large or run the other way.

Target: Neuropeptide S receptor (Homo sapiens) (UniProt Q6W5P4)
Assay: Confirmation Concentration-Response Assay for Antagonists of the Neuropeptide S Receptor: Calcium Signal Transduction, SAR for Probe
Settings: CHO-NPSR cells, NPS-induced calcium fluorescence, FDSS; series mostly up to 50.9 µM
Description: NIH Chemical Genomics Center [NCGC] NIH Molecular Libraries Probe Production centers Network [MLPCN] MLPCN Grant: X01-DA026210-01 Assay Submitter (PI): Heilig, Markus Alexander NCGC Assay Overview: Neuropeptide S receptor (NPSR), previously known as GPR154, is a recently de-orphanized G protein coupled receptor. Its endogenous ligand is the 20 amino acids peptide Neuropeptide S (NPS). […] NPS and its receptor are found in various tissues. Specifically they are highly expressed in brain areas that have been implicated in modulation of arousal, stress and anxiety. Central administration of NPS in mice produces an unusual profile of activity by inducing wakefulness and arousal, while at the same time suppressing anxiety. Therefore, NPSR may represent a novel drug target for the treatment of sleep and anxiety disorders. To identify NPSR antagonists, we developed a cell-based assay with transfected NPS receptor. NPS can stimulate the production of cAMP as well as release intracellular calcium in Chinese hamster ovary cells stably expressing NPS receptor. This change in intracellular calcium can be detected using a calcium indicator dye on a calcium imaging plate reader system (FDSS).
NCGC Assay Protocol Summary: A Chinese hamster ovary (CHO) cell line stably expressing the NPS receptor (CHO-NPSR) was obtained from Dr. Heilig lab at NIAAA and maintained in F-12 Kaighn's media (Invitrogen, Carlsbad, CA, 21127) supplemented with 10 % FBS, 100 units/ml penicillin, 100 ug/ml streptomycin and 250 ug/ml geneticin at 37C, 5% CO2 in a humidified atmosphere. Before the assay, aliquots of cells were frozen and stored at -135C. The assay was performed on a FDSS-7000 kinetic plate reader in 1536-well format. For both agonist (1-220s) and antagonist (221-400s) phases, the maximums of kinetic fluorescence responses were converted separately into text files using the instrument's software data export utility. Data for agonist response were normalized to the controls for basal activity (DMSO only) and 100% activation (NPS). […] AC50 values were determined from concentration-response data modeled with the standard Hill equation. NPS 1536-well FDSS assay protocol: (1) Frozen CHO-NPSR cells were thaw, washed once with fresh media and resuspended in F-12 Kaighn's media supplemented with 10 % FBS, 100 units/ml penicillin and 100 ug/ml streptomycin. Cells were plated at 3 ul/well (1200 cells) to black, clear-bottom, tissue-culture treated 1536-well plates, and then cultured at 37C, 5 % CO2 for 16 to 30 hours. (2) Add 3 ul of calcium dye (from High Performance PBX Calcium Assay Kit, BD Biosciences). The calcium dye was prepared according to the manufactory's instruction. (3) Incubation at 37C, 5 % CO2 for 60 to 120 min. (4) Load plates to FDSS-7000. The following steps were performed on FDSS-7000. (5) Record fluorescent background (Ex 480 nm, Em 520-560 nm) for 10 s. (6) Add 23 nl/well of compound in DMSO solution. The final titration for each compound was between 0.6 nM and 46 uM. Record agonist response for 210 s. (7) Add 2 ul of stimulation reagent (1X HBSS buffer, 0.1% BSA, 60 nM NPS). Record antagonist response for 140 s. Keywords: MLSMR, MLPCN, NIH Roadmap, qHTS, NCGC, NPS, Neuropeptide S Antagonists

Sequence of Neuropeptide S receptor (Homo sapiens) (Q6W5P4 whole entry, looked up): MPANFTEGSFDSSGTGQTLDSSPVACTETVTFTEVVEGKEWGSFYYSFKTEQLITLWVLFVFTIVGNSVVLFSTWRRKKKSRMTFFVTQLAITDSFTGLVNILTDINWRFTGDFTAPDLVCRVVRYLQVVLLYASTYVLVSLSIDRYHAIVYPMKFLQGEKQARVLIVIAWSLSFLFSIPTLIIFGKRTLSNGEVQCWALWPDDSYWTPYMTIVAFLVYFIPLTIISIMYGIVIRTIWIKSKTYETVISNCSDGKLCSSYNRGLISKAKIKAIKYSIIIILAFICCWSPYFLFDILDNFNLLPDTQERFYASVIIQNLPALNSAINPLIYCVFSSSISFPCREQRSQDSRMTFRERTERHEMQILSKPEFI

SMILES | Potency
Cc1c(P(=S)(c2ccccc2)c2ccccc2)[n+]2ccccc2n1CCCc1ccccc1 | 0.0552 µM (active)
Cc1c(P(=S)(c2ccccc2)c2ccccc2)[n+]2ccccc2n1Cc1ccccc1 | 1.74 µM (active)
C=C1C(=O)O[C@@H]2C[C@@H](C)[C@@H]3C=CC(=O)[C@@]3(C)[C@@H](OC(=O)CC(=O)O[C@H]3[C@@H]4C(=C)C(=O)O[C@@H]4C[C@@H](C)[C@@H]4C=CC(=O)[C@]43C)[C@H]12 | 0.0891 µM (active)
Cc1c(P(=S)(c2ccccc2)c2ccccc2)[n+]2ccccc2n1C/C=C/c1ccccc1 | 0.0438 µM (active)
S=P(c1ccccc1)(c1ccccc1)c1c[n+](Cc2ccccc2)c2ccccn12 | 6.93 µM (active)
S=P(c1ccccc1)(c1ccccc1)c1c(-c2ccccc2)[nH]c2ccccc12 | inactive
Cc1c(P(=S)(c2ccccc2)c2ccccc2)[n+]2ccccc2n1CCc1ccccc1 | 1.38 µM (active)
C=C(C=O)C[C@@H]1C[C@H](O)C2OC3C[C@]4(C)OC5/C=C\CC6OC7C(CC=CCC6OC5CCCC4OC3CC2O1)OC1CC2OC3CC(=O)OC3C[C@@H](C)C[C@@]2(C)OC1C[C@@H]7C (stereo partly drawn) | 0.501 µM (active)
Cc1nc2ccccn2c1P(=S)(c1ccccc1)c1ccccc1 | 9.79 µM (active)
S=P(c1ccccc1)(c1ccccc1)c1cnc2ccccn12 | 12.3 µM (active)
Cn1c(-c2ccccc2)c(P(=S)(c2ccccc2)c2ccccc2)c2ccccc21 | inactive
CNc1ccc2oc(C[C@H]3O[C@@]4(CC[C@H]3C)O[C@H]([C@H](C)C(=O)c3ccc[nH]3)[C@H](C)C[C@H]4C)nc2c1C(=O)O | 0.0158 µM (active)
Cc1c(P(=S)(c2ccccc2)c2ccccc2)[n+]2ccccc2n1C | 199 nM (active) and 251 nM (active) and 220 nM (active)
CC(=O)Nc1cc([As](=O)(O)O)ccc1O | inactive
C[C@H]1CCCC(=O)CCCCCc2cc(O)cc(O)c2C(=O)O1 | inactive
Cc1c(P(=S)(c2ccccc2)c2ccccc2)c2ccccc2n1C | inactive
Cn1cc(P(=S)(c2ccccc2)c2ccccc2)c2ccccc21 | inactive
CCOC(=O)c1c(-n2c(C)cc(C=C3C(=O)NC(=S)NC3=O)c2C)sc2c1CCCC2 | 2 µM (active)
